This is an account of results in PubChem BioAssay (EPA / NIEHS).

Test [1] has as its target Retinoic acid receptor RXR-alpha (Homo sapiens) (UniProt P19793). Nature of the test: ATG_RXRa_TRANS: Attagene TRANS-FACTORIAL HepG2 Assay for human Retinoid X Receptor alpha (RXRa) (AID 2283012; active = hit-call score of the fitted dose curve at least 0.9, where 1 is the maximum). In short, it runs like this: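 Read-out: fluorescent reporter-transcript fragments quantified by capillary electrophoresis after RT-PCR. Transiently transfected HepG2 cells carrying GAL4-UAS reporters and NR-GAL4 chimeras were exposed to chemical for 24 h; activity scored as increase over DMSO.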

Test [2] addresses human Retinoid X Receptor beta (RXRb), RXRB (gene 6257) (UniProt P28702). The test can be described thus: ATG_RXRb_TRANS: Attagene TRANS-FACTORIAL HepG2 Assay for human Retinoid X Receptor beta (RXRb) (AID 2283013; active = hit-call score of the fitted dose curve at least 0.9, where 1 is the maximum). In a few lines: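 Read-out: reporter mRNA induction via RT-PCR plus capillary electrophoresis fluorescence, analysed as signal increase relative to DMSO. Cells were human HepG2, transiently transfected with GAL4-UAS reporter constructs and chimeric receptor-Gal4 fusions, dosed for 24 h.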

Read-out in test [3]: E-selectin (Homo sapiens) (UniProt P16581)
Nature of the test: BSK_3C_Eselectin: BioMAP Diversity Plus: 3C Assay for Eselectin Biomarker Activity (AID 2283015).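 Also: cell surface E-selectin protein quantified by ELISA 24 h after dosing.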 Conditions: primary human endothelial cells (HUVEC); actives raise or lower the signal. In a few lines:
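Endpoint derived by bidirectional fitting against DMSO vehicle; signal is ELISA-detected E-selectin from primary HUVEC at 24 h post-dosing, with parallel SRB staining (0.1% SRB, 560 nm) flagging cytotoxicity.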

Read-out in test [4]: Interleukin-1 alpha (IL1a), IL1A (gene 3552)
The test can be described thus: BSK_BE3C_IL1a: BioMAP Diversity Plus: BE3C Assay for Interleukin-1 alpha (IL1a) Biomarker Activity (AID 2283016). Conditions: primary human bronchial epithelial cells; actives raise or lower the signal. In short, it runs like this:
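ELISA read-out of IL-1a from human lung bronchial epithelial primary cells, 24 h post-dose. Gain or loss of signal fitted relative to DMSO negative control.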

Read-out in test [5]: Monocyte Chemoattractant Protein-1 (MCP1), CCL2 (gene 6347)
The test can be described thus: BSK_3C_MCP1: BioMAP Diversity Plus: 3C Assay for Monocyte Chemoattractant Protein-1 (MCP1) Biomarker Activity (AID 2283017). Conditions: primary human endothelial cells (HUVEC); actives raise or lower the signal. In short, it runs like this: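 Using human vascular primary endothelium, researchers measured MCP-1 by ELISA 24 h after treatment, with DMSO serving as negative control for bidirectional fitting.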

Read-out in test [6]: Monocyte Chemoattractant Protein-1 (MCP1), CCL2 (gene 6347)
Nature of the test: BSK_4H_MCP1: BioMAP Diversity Plus: 4H Assay for Monocyte Chemoattractant Protein-1 (MCP1) Biomarker Activity (AID 2283018). Conditions: primary human endothelial cells (HUVEC); actives raise or lower the signal. In short, it runs like this: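 HUVEC primary cells, 24 h post-dose, MCP-1 by ELISA. Gain or loss of signal fitted bidirectionally vs DMSO baseline. Cytotoxicity: SRB stain (0.1% after 10% TCA fixation), read 560 nm, parallel cultures.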

Read-out in test [7]: Human Leukocyte Antigen - DR isotype (HLADR), HLA-DRA (gene 3122)
Nature of the test: BSK_3C_HLADR: BioMAP Diversity Plus: 3C Assay for Human Leukocyte Antigen - DR isotype (HLADR) Biomarker Activity (AID 2283019).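 As to outcome: ELISA of cell-surface HLA-DR on HUVEC 24 h after dosing.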 Conditions: primary human endothelial cells (HUVEC); actives raise or lower the signal. In a few lines: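 Compound added to primary HUVEC cultures, 24 h incubation, then HLA-DR determined by ELISA; endpoint derived by bidirectional fitting relative to DMSO negative control.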

Read-out in test [8]: Interleukin-8 (IL8), CXCL8 (gene 3576)
Nature of the test: BSK_3C_IL8: BioMAP Diversity Plus: 3C Assay for Interleukin-8 (IL8) Biomarker Activity (AID 2283020). Conditions: primary human endothelial cells (HUVEC); actives raise or lower the signal. In short, it runs like this:
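HUVEC, 3C stimulation; 24 h compound exposure; IL-8 read by ELISA; gain or loss of signal fitted relative to DMSO control.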

Read-out in test [9]: Monokine induced gamma interferon (MIG), CXCL9 (gene 4283)
Nature of the test: BSK_3C_MIG: BioMAP Diversity Plus: 3C Assay for Monokine induced gamma interferon (MIG) Biomarker Activity (AID 2283021). Conditions: primary human endothelial cells (HUVEC); actives raise or lower the signal. In short, it runs like this: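 HUVEC, 3C system; 24 h chemical exposure; MIG by ELISA; bidirectional fit vs DMSO baseline.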

In test [10] the target is human Vitamin D Receptor (VDR), VDR (gene 7421) (UniProt P11473). Nature of the test: ATG_VDR_TRANS: Attagene TRANS-FACTORIAL HepG2 Assay for human Vitamin D Receptor (VDR) (AID 2283022; active = hit-call score of the fitted dose curve at least 0.9, where 1 is the maximum). In a few lines:
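Multiplexed TRANS reporter in HepG2; 24 h treatment; reporter mRNA by RT-PCR plus capillary electrophoresis; upregulation scored relative to DMSO.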

Test [11] is described as follows: BSK_3C_SRB: Viability Assessment in the BioMAP Diversity Plus: 3C Assay (AID 2283023).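 Also: cells read 24 h after compound dosing; fitted both ways against DMSO so a hit may be signal rise or drop.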 Conditions: primary human endothelial cells (HUVEC). In short, it runs like this: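 Overt cytotoxicity is gauged in parallel confluent HUVEC cultures by SRB total-protein staining at the time of biomarker measurement, 24 h after dosing. Gain or loss of signal is fitted versus DMSO.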

Read-out in test [12]: Matrix Metallopeptidase 1 (MMP1), MMP1 (gene 4312)
Nature of the test: BSK_BE3C_MMP1: BioMAP Diversity Plus: BE3C Assay for Matrix Metallopeptidase 1 (MMP1) Biomarker Activity (AID 2283024). Conditions: primary human bronchial epithelial cells; actives raise or lower the signal. In short, it runs like this:
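ELISA read-out of MMP1 in human lung bronchial epithelial primary cultures, 24 h post-dose; bidirectional curve fit vs DMSO baseline, gain or loss of signal scored.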

Test [13] can be described thus: BSK_3C_Vis: BioMAP Diversity Plus: 3C Assay for Morphology Visualization (AID 2283025).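 Also: fitted both ways so gain or loss versus DMSO counts.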 Conditions: primary human endothelial cells (HUVEC). In a few lines:
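HUVEC, 3C system; light microscopy of morphology at 24 h post-dose. Bidirectional fit vs DMSO baseline. Secondary readout, background-control function.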

Read-out in test [14]: Pselectin, SELP (gene 6403)
Nature of the test: BSK_4H_Pselectin: BioMAP Diversity Plus: 4H Assay for Pselectin Biomarker Activity (AID 2283026). Conditions: primary human endothelial cells (HUVEC); actives raise or lower the signal. In short, it runs like this: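 HUVEC, 24 h chemical exposure; P-selectin read by ELISA. Bidirectional curve fit vs DMSO baseline; gain or loss of signal scored.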

Test [15] is described as follows: BSK_4H_SRB: Viability Assessment in the BioMAP Diversity Plus: 4H Assay (AID 2283027).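 Also: cells exposed to compound for 24 h before staining.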 Conditions: primary human endothelial cells (HUVEC). In short, it runs like this: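 Cytotoxicity readout: sulforhodamine B (0.1%) staining of total protein after 10% TCA fixation, measured at 560 nm in human umbilical vein endothelium at 24 h. DMSO set the baseline; fitting was bidirectional.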

A short description of test [16]: BSK_BE3C_SRB: Viability Assessment in the BioMAP Diversity Plus: BE3C Assay (AID 2283028).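 Also: measured 24 h after chemical dosing.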 Conditions: primary human bronchial epithelial cells. In a few lines: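 SRB total-protein staining (0.1%, after TCA fixation) of chemically dosed human bronchial epithelial primary cells at 24 h; DMSO serves as the negative control for bidirectional curve fitting.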
Read-out in test [17]: Thrombomodulin, THBD (gene 7056)
The test can be described thus: BSK_3C_Thrombomodulin: BioMAP Diversity Plus: 3C Assay for Thrombomodulin Biomarker Activity (AID 2283029). Conditions: primary human endothelial cells (HUVEC); actives raise or lower the signal. In a few lines: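 HUVEC, 3C conditions; compound 24 h; thrombomodulin by ELISA; bidirectional curve fit vs DMSO baseline; parallel SRB total-protein staining for cytotoxicity.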

Read-out in test [18]: Urokinase-type plasminogen activator receptor (uPAR), PLAUR (gene 5329)
The test can be described thus: BSK_4H_uPAR: BioMAP Diversity Plus: 4H Assay for Urokinase-type plasminogen activator receptor (uPAR) Biomarker Activity (AID 2283030). Conditions: primary human endothelial cells (HUVEC); actives raise or lower the signal. In a few lines: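 Endpoint derived via bidirectional curve fitting against DMSO baseline; readout was ELISA detection of uPAR on umbilical vein endothelial cells at 24 h post-treatment, with SRB-stained parallel cultures assessing cytotoxicity.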

Read-out in test [19]: Vascular endothelial growth factor receptor 2 (Homo sapiens) (UniProt P35968)
Nature of the test: BSK_4H_VEGFRII: BioMAP Diversity Plus: 4H Assay for Vascular endothelial growth factor receptor 2 (VEGFR2) Biomarker Activity (AID 2283031). Conditions: primary human endothelial cells (HUVEC); actives raise or lower the signal. In short, it runs like this: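 In this multiplexed HUVEC system, biomarker ELISA was performed after 24 h chemical exposure. Parallel SRB staining (TCA fixation, 560 nm) tracked cytotoxicity; DMSO served as baseline.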

Test [20] concerns the target human Thyroid Receptor alpha (THRa1), THRA (gene 7067) (UniProt P10827). The test can be described thus: ATG_THRa1_TRANS: Attagene TRANS-FACTORIAL HepG2 Assay for human Thyroid Receptor alpha (THRa1) (AID 2283014; active = hit-call score of the fitted dose curve at least 0.9, where 1 is the maximum). In a few lines:
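Measured here is mRNA from a GAL4-UAS reporter in transfected HepG2 cells carrying a Gal4-fused receptor, 24 h post-dose. DMSO served as negative control and baseline.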

For orientation: AC50 means the midpoint of the concentration-response curve, whichever way the signal moves.

Inconclusive results are not listed. Active and inactive are the calls of the source. The calls were made as follows, unless noted: active = hit-call score of the fitted dose curve at least 0.9, where 1 is the maximum; inactive = score below 0.9.

Sequence of Retinoic acid receptor RXR-alpha (Homo sapiens) (P19793 whole entry, looked up, the tested form may be a part): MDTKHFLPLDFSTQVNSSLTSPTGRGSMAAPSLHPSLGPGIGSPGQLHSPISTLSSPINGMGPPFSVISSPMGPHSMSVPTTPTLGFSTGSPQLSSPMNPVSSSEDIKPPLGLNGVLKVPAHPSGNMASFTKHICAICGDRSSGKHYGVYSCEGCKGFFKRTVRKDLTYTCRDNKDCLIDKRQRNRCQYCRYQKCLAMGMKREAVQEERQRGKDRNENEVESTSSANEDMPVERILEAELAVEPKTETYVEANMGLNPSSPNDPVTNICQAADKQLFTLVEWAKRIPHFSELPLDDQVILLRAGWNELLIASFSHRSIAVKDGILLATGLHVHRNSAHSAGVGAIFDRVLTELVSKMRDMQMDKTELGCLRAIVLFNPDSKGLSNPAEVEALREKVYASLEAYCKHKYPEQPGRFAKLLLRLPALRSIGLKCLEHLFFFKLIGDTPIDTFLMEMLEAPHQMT
Sequence of human Vitamin D Receptor (VDR), VDR (gene 7421) (P11473 whole entry, looked up): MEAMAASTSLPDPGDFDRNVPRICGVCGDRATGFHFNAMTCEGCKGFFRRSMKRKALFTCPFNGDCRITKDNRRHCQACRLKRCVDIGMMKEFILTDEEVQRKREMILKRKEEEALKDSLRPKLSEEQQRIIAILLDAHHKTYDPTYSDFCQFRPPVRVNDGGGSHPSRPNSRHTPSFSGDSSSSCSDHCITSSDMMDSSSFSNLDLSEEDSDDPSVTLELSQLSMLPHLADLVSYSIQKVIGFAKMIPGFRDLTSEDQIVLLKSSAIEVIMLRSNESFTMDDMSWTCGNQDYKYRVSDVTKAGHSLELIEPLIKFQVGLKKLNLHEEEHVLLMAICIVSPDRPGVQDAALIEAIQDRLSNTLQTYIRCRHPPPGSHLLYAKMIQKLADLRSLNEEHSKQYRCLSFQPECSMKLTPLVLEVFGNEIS
Sequence of E-selectin (Homo sapiens) (P16581 whole entry, looked up): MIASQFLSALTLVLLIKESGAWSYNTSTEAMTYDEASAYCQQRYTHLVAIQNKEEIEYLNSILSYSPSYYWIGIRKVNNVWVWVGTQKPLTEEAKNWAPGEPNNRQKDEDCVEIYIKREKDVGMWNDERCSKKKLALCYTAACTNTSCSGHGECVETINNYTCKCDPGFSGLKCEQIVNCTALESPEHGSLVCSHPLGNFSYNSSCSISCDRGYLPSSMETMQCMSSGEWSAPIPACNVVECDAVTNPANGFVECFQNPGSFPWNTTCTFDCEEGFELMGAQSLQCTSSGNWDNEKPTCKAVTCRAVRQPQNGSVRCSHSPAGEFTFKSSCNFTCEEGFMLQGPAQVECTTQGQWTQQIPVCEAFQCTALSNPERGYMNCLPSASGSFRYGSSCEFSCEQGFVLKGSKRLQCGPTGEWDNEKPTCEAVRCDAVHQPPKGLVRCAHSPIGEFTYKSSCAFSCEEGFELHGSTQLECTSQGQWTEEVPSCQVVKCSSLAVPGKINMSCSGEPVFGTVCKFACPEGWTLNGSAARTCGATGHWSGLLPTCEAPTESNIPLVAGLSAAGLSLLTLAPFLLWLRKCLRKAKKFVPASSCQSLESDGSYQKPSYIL
Sequence of human Retinoid X Receptor beta (RXRb), RXRB (gene 6257) (P28702 whole entry, looked up, the tested form may be a part): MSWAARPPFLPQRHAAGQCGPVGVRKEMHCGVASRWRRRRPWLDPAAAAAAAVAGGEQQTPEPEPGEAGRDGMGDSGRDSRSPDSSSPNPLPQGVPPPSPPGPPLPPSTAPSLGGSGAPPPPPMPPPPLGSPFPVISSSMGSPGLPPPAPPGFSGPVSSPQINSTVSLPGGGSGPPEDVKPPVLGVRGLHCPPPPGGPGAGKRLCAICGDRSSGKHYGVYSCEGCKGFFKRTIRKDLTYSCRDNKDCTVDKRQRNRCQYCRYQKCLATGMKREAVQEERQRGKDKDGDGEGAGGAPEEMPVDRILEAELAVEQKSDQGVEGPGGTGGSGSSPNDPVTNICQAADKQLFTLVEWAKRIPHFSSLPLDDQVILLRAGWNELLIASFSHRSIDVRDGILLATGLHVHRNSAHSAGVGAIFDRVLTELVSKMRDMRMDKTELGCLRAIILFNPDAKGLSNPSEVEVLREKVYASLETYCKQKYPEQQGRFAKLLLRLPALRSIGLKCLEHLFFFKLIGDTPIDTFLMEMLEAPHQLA
Sequence of human Thyroid Receptor alpha (THRa1), THRA (gene 7067) (P10827 whole entry, looked up, the tested form may be a part): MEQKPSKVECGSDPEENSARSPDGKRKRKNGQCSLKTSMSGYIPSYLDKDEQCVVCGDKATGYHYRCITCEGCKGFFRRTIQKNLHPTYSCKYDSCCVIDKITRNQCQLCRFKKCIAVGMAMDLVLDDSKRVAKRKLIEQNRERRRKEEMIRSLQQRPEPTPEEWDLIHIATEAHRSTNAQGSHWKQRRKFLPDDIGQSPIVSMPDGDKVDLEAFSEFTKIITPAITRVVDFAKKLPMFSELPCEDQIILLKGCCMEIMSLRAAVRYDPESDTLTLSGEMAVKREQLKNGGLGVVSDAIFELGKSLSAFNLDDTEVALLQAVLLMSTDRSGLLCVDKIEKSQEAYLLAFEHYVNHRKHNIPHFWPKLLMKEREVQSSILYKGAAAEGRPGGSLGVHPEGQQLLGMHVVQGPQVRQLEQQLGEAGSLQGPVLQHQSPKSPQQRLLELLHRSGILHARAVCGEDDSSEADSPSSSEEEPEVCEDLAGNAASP

Consider `CCCCCOC(=O)COc1cc(N2C(=O)C3=C(CCCC3)C2=O)c(F)cc1Cl`, for which the outcome in test [1], in test [2], in test [3], in [4], in test [5] and in test [6] was inactive. Moreover, the outcome in [8], in test [9], in test [10], in test [11], in [12] and in test [13] was inactive. The outcome in test [14], in [15], in test [16], in test [17], in [18] and in test [19] was inactive. Also, the AC50 in test [7] is 19.2 µM (active).
`CCCCOCCOCCOCc1cc2c(cc1CCC)OCO2`: the result in test [1], in test [2], in [3], in [4], in test [5] and in test [6] was inactive. Besides, the outcome in test [7], in test [8], in test [9], in test [12], in [13] and in [14] was inactive. For the same molecule, the outcome in [15], in test [16], in test [17], in test [18] and in test [19] was inactive. In addition, the AC50 in test [11] was 21 µM (active).
For the molecule `C[C@]12CC[C@@H]3c4ccc(O)cc4C[C@@H](CCCCCCCCCS(=O)CCCC(F)(F)C(F)(F)F)[C@H]3[C@@H]1CC[C@@H]2O` (some centres not stated), the result in [1], in [2], in test [20], in test [3], in [4] and in test [5] was inactive. For the same molecule, the result in test [6], in [7], in test [8], in test [9], in test [10] and in test [13] was inactive. Further, the outcome in test [14], in test [15], in test [16], in test [17] and in test [19] was inactive. Also, the results for the AC50 in test [11], in [12] and in test [18] were 3.51 µM (active), 0.907 µM (active) and 12.4 µM (active), respectively.
